Usually pKd stands for −log10 of the Kd, conventionally taken in molar units. Read a high pKd as a small Kd.

pKd: −log10 of the molar value. A value given as a limit tells only on which side of the number the result lay.

For one experiment, the system named is T1, ERK5.
T1 construct: gene MAPK7

The next experiment has as its system T2, FAK.
T2 construct: gene PTK2
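Also: kd values determined as follow-up on hits from a single-replicate KINOMEscan panel screen.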

`Cc1ccc(Oc2ccc(Nc3ncnc4cc[nH]c34)cc2C)cn1`: the results for the pKd in the experiment with ERBB2 and in the experiment with FLT1 were 8.19 and less than 5.00, respectively.

`O=C(Nc1n[nH]c2nc(-c3ccccc3)c(Br)cc12)C1CC1` [SB-708998]: the pKd with ERK5 was less than 5.00.

In the experiment with FAK, `O=C(NCc1cccs1)c1cc(C(=O)c2c(Cl)cccc2Cl)c[nH]1` [GW823670] had a pKd of less than 5.00.

As to `CCc1nc(-c2cccc(C)c2)c(-c2ccncc2)s1`, in the experiment with FAK, the pKd is less than 5.00.

For `FC(F)(F)c1ccc(-c2ncn(CCCN3CCOCC3)c2-c2ccncc2)cc1` [SB-217780], in the experiment with FGFR1, the pKd is less than 5.00.

On to `COc1cc(OC)cc(-c2cc3cnc(N)nc3nc2NC(=O)NC(C)(C)C)c1`, for which the pKd in the experiment on FGFR1 is 7.18; with FGFR2 it was 6.51; in the experiment on FGFR3 it was 6.96.

In the experiment on FGFR4, `Nc1ncnc2c1ncn2-c1cccc(F)c1` [SKF-97560] gave a pKd of less than 5.00.

`COc1ccc(Nc2nccc(N3CCC(NS(=O)(=O)c4ccc(NC(C)=O)cc4)C3)n2)cc1` (stereo not shown) [GSK1379729]: in the experiment on FGFR4, the pKd was less than 5.00.

As for `COc1cc2nccc(Nc3ccc(OCc4ccc(NC(C)=O)cc4)cc3)c2cc1OC.Cl` [GW440135], the pKd with FLT1 was 6.17; in the experiment with FLT4 it was 6.32.

As for `COc1ccc(-n2cnc3c(N)ncnc32)cc1` [SKF-97236], in the experiment on FLT3, the pKd was 6.92.

`Cl.NS(=O)(=O)c1cccc(Nc2cc(-c3ccc(F)cc3)n[nH]2)c1` [GW824645]: the pKd in the experiment on FLT3 was 8.12.

In turn, `Cc1cccc(-c2cc(-c3c[nH]nc3-c3ccccn3)ccn2)c1` [GW679395] gave a pKd with GAK of 6.89.

In the experiment with GRK1, `OCCCNc1nccc(-c2c(-c3cccc(C(F)(F)F)c3)nn3cc(C(F)(F)F)ccc23)n1` [GW630813] had a pKd of less than 5.00.

As to `CN1C(=O)C(Nc2cc(Cl)c(O)c(Cl)c2)=C(c2ccc(Cl)cc2)C1=O` [SB-404321], the pKd in the experiment on GRK4 is less than 5.00.

Take `CCn1c(-c2ccoc2)nc2cnccc21` [SB-733887]: the pKd with GRK7 was less than 5.00.

As to `Nc1n[nH]c2nnc(-c3ccccc3)c(-c3ccccc3)c12` [GW554060], the pKd with HIPK2 was 6.39.

Molecule `Cn1c(=O)c(F)c(Nc2ccc(I)cc2F)c2c(=O)n(OC[C@H](O)CO)cnc21` gave a pKd in the experiment with HIPK4 of less than 5.00.

Consider `COc1cc2ncn(-c3cc(OCc4ccncc4)c(C(N)=O)s3)c2cc1OC` [GSK336313], for which, in the experiment on INSRR, the pKd was less than 5.00.

The values above are taken from paper PMC5540273 (PLoS ONE, 2017).
